Laboratory results from PubChem BioAssay (Tox21).
Results filed as inconclusive are left out. Activity calls are given as the source filed them. Calls come from the whole dose curve; as a rule, active = well fitted cell-killing curve with a large enough effect in the repeat runs; inconclusive = weak or mixed curves, or effect the other way; inactive = flat fitted curve, though single readings scatter.

assay: qHTS assay to identify small molecule antagonists of the constitutive androstane receptor (CAR) signaling pathway - cell viability counter screen (AID 1224837); settings: HepG2-CYP2B6-hCAR viability, CellTiter-Fluor, 23 h, co-treated with 50 nM CITCO; series mostly up to 92.4 µM; note: nearly all actives have a fitted effect of over 45% in size
Text: National Center for Advancing Translational Sciences [NCATS]
NIH Chemical Genomics Center [NCGC]
U.S. Environmental Protection Agency [EPA]
National Institutes of Environmental Health Sciences [NIEHS]
National Toxicology Program [NTP]
U.S. Food and Drug Administration [FDA]
The constitutive androstane receptor (CAR) is a nuclear receptor which regulates multiple drug metabolizing enzymes (DMEs) and transporters. Activating CAR will generally increase the transcription and subsequent translation of CYP2B6 and CYP3A4. These two DMEs represent about 50% of the drug metabolizing potential in the body. When CAR is deactivated, the metabolizing potential in the body will decrease, subsequently increasing the toxicity in the body or lowering the therapeutic potential of a pro-drug. Recently, there have also been studies performed indicating CARs role in energy metabolism and cancer therapy. Therefore, inhibiting CARs activity could have a potential effect on diabetes and cancer. Identifying environmental toxins and compounds which modulate CAR, through the use of the Tox21 10K compound collection, will be an important step in determining the toxicity and potential therapeutic effects these factors will have on the human body. To differentiate true CAR antagonists from cytotoxic substances, the assay is multiplexed with a cell viability assay.
Tox21 Assay Protocol Summary:
A double-stable (hCAR and CYP2B6-2.2kb) transfected cell line, derived from human hepatoma (HepG2) cells, was utilized for the duration of the quantitative high-throughput screens. The HepG2-CYP2B6-hCAR cells were dispensed at 2500 cells/4 uL/well in 1536-well white solid bottom plates using a Multidrop Combi. After the assay plates were incubated at 37 C/5% CO2 for 4 hrs, 23 nL of compounds at 15 concentrations (from 5-48 columns) or positive control (from 1 to 4 columns) were transferred to the assay plates using a Pintool station. One uL of CITCO (final concentration = 50 nM) was added, using a Flying Reagent Dispenser, inside each well. After a 23 hr incubation period at 37 C/5% CO2, 1 uL of CellTiter-Fluor reagent was added into each well of the assay plates using a Flying Reagent Dispenser. The fluorescence intensity in the plates was then measured using a ViewLux plate reader.
% is set by controls: 0 for no effect and ±100 for the full control effect.

Question: Which outcome does the source give for `Cn1nnc2c(C(N)=O)ncn2c1=O` here?
Answer: Its outcome is “inactive”.

Question: Which outcome does the source give for `CCC(C(=O)OCCN1CCOC(c2ccccc2)C1C)c1ccccc1` (stereo not given) here?
Answer: Its outcome is “inactive”.

Question: With `C=CCOC(=O)CCCCCC` as the molecule, how does the outcome read?
Answer: The outcome was “inactive”.

Question: For `c1ccc(-c2nn[nH]n2)cc1`, which outcome is on record?
Answer: Its outcome is “inactive”.

Question: With `OCC1(CO)COCOC1` as the molecule, how does the outcome read?
Answer: Its outcome is “inactive”.

Question: With `N[C@@H](Cc1ccc(O)cc1)C(=O)O` as the molecule, how does the activity change, negative = cytotoxicity read?
Answer: The activity change, negative = cytotoxicity was 8.2% [at 8.39 µM] (inactive).

Question: Which outcome does the source give for `O=C(O)CONC(=O)c1ccccc1` here?
Answer: The outcome was “inactive”.

Question: For `CC1=C(O)C(=O)C(C)O1` (stereo not given), which outcome is on record?
Answer: The outcome was “inactive”.

Question: For `O=C[O][Al]([O]C=O)[O]C=O`, which outcome is on record?
Answer: The outcome was “inactive”.

Question: For `C=CCN1C[C@H](C(=O)N(CCCN(C)C)C(=O)NCC)C[C@@H]2c3cccc4[nH]cc(c34)C[C@H]21`, which outcome is on record?
Answer: Its outcome is “inactive”.

Question: With `CC(C)OC(=O)OCOP(=O)(CO[C@H](C)Cn1cnc2c(N)ncnc21)OCOC(=O)OC(C)C` as the molecule, how does the outcome read?
Answer: Its outcome is “inactive”.

Question: With `Cc1c(NC(=O)c2cccnc2)c(=O)n(-c2ccccc2)n1C` as the molecule, how does the outcome read?
Answer: The outcome was “inactive”.

Question: For `CCCCOC(=O)[C@H](C)O`, which outcome is on record?
Answer: The outcome was “inactive”.

Question: For `Cc1ccc(N)cc1S(=O)(=O)O`, which outcome is on record?
Answer: The outcome was “inactive”.

Question: With `CCCC(=O)Nc1ccc(OCC(O)CNC(C)C)c(C(C)=O)c1` (stereo not given) as the molecule, how does the outcome read?
Answer: Its outcome is “inactive”.

Question: Which outcome does the source give for `CC12CCC(C1)C(C)(C)C2O` (stereo not given) here?
Answer: The outcome was “inactive”.

Question: Which outcome does the source give for `CCCC(=O)OCCC(C)CCC=C(C)C` (stereo not given) here?
Answer: Its outcome is “inactive”.

Question: Which outcome does the source give for `CCCCC1CCC(O)CC1` (stereo not given) here?
Answer: Its outcome is “inactive”.

Question: With `COc1ccc2c(c1)c1c3n2CCN(C)C3=NCC1` as the molecule, how does the outcome read?
Answer: The outcome was “inactive”.

Question: For `CC(C)Cn1cnc2c1c(=O)n(C)c(=O)n2C`, which outcome is on record?
Answer: Its outcome is “inactive”.

Question: For `C=CCCCCCCCCC(=O)OCCCC`, which outcome is on record?
Answer: The outcome was “inactive”.

Question: Which outcome does the source give for `CC1=C(C(=O)O)N2C(=O)[C@@H](NC(=O)[C@H](N)C3=CCC=CC3)[C@H]2SC1` here?
Answer: Its outcome is “inactive”.

Question: With `Cc1ccc(C)c([N+](=O)[O-])c1` as the molecule, how does the outcome read?
Answer: The outcome was “inactive”.

Question: For `CO[C@@]1(NC(=O)Cc2cccs2)C(=O)N2C(C(=O)O)=C(COC(N)=O)CS[C@@H]21`, which outcome is on record?
Answer: The outcome was “inactive”.

Question: For `NCC1(Cc2noc(=O)[nH]2)CCCCC1`, which outcome is on record?
Answer: The outcome was “inactive”.

Question: Which outcome does the source give for `CC(=O)O[Si](C)(OC(C)=O)OC(C)=O` here?
Answer: The outcome was “inactive”.

Question: Which outcome does the source give for `COc1nc(N)nc2nc[nH]c12` here?
Answer: Its outcome is “inactive”.

Question: For `CC(O)CC(C)O` (stereo not given), which outcome is on record?
Answer: The outcome was “inactive”.

Question: With `COc1cc2c(cc1OC)CN(C(=O)[C@H](C)N[C@@H](CCc1ccccc1)C(=O)O)[C@H](C(=O)O)C2` as the molecule, how does the outcome read?
Answer: Its outcome is “inactive”.

Question: For `CCCCCCC1(C)CCC(=O)O1` (stereo not given), which outcome is on record?
Answer: The outcome was “inactive”.

Question: For `CN(C)CC/C=C1/c2ccccc2COc2ccc(CC(=O)O)cc21`, which outcome is on record?
Answer: The outcome was “inactive”.

Question: With `CCCCCCCCCCOC(C)=O` as the molecule, how does the outcome read?
Answer: Its outcome is “inactive”.

Question: For `O=C(O)CCCCCC(=O)O`, which outcome is on record?
Answer: Its outcome is “inactive”.

Question: With `CC/C(C)=N\O[Si](C)(O/N=C(\C)CC)O/N=C(\C)CC` as the molecule, how does the outcome read?
Answer: Its outcome is “inactive”.

Question: Which outcome does the source give for `C/C=C(\C)C(C)=O` here?
Answer: Its outcome is “inactive”.

Question: Which outcome does the source give for `CC(=O)O[C@H]1C[C@@H]2CC[C@@]1(C)C2(C)C` here?
Answer: The outcome was “inactive”.

Question: With `O=Cc1ccccc1Cl` as the molecule, how does the outcome read?
Answer: Its outcome is “inactive”.

Question: For `CC(C)OC(=O)CCC(=O)OC(C)C`, which outcome is on record?
Answer: The outcome was “inactive”.

Question: Which outcome does the source give for `CCN1CCCC1CN` (stereo not given) here?
Answer: The outcome was “inactive”.

Question: For `COP(=O)(O)OP(=O)(O)OC`, which outcome is on record?
Answer: Its outcome is “inactive”.
